# BAZ2B inh = inhibitors of human BAZ2B bromodomain. Q9UIF8. AID 504333. AlphaScreen BAZ2B-H3K14Ac peptide displacement. 360,000 tested, 4.4% active. Potency, µM (doses to about 114 µM), without a hit: at the highest dose activity change, negative = inhibition, hits mostly inhibitors; also: % is scaled to controls: 0 for no effect and ±100 for the full control effect; nearly all actives have a fitted effect of over 60% in size
#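 AlphaScreen luminescence quantifies BAZ2B engagement of H3K14Ac peptide; the protein and biotinylated peptide are both at 50 nM final, buffer PBS pH 7.4 with 0.01% Tween-20, all steps at room temperature.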
# G9a inh = blocks human histone lysine methyltransferase G9a | Q96KQ7 | G9a H3K9 monomethylation, AlphaScreen, 2 h | Potency, µM (doses to about 102 µM), for the others: at the top dose activity, negative = inhibition, hits mostly inhibitors | 350,000 tested, 8.8% active | AID 504332; also: % is scaled to controls: 0 for no effect and ±100 for the full control effect; nearly all actives have a fitted effect of over 75% in size
#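 Readings reflect AlphaScreen signal from monomethyl-H3K9 antibody detection. HMT at 20 nM; substrate b-H3K9 500 nM; cofactor SAM 20 uM; 2 h RT reaction; compounds tested as titrations in qHTS with 15 min preincubation.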
# JMJD2A Tudor = inhibitors of human JMJD2A Tudor domain. O75164. AlphaScreen JMJD2A-Tudor / H3K4me3 peptide binding. Potency, µM (series often up to 114 µM), for inactives: top-dose activity change, negative = inhibition, actives largely listed as inhibitors. 390,000 tested, 4.4% active. AID 504339; also: % is scaled to controls: 0 for no effect and ±100 for the full control effect; nearly all actives have a fitted effect of over 50% in size
# Target sequence (O75164 whole entry, looked up, the tested form may be a part): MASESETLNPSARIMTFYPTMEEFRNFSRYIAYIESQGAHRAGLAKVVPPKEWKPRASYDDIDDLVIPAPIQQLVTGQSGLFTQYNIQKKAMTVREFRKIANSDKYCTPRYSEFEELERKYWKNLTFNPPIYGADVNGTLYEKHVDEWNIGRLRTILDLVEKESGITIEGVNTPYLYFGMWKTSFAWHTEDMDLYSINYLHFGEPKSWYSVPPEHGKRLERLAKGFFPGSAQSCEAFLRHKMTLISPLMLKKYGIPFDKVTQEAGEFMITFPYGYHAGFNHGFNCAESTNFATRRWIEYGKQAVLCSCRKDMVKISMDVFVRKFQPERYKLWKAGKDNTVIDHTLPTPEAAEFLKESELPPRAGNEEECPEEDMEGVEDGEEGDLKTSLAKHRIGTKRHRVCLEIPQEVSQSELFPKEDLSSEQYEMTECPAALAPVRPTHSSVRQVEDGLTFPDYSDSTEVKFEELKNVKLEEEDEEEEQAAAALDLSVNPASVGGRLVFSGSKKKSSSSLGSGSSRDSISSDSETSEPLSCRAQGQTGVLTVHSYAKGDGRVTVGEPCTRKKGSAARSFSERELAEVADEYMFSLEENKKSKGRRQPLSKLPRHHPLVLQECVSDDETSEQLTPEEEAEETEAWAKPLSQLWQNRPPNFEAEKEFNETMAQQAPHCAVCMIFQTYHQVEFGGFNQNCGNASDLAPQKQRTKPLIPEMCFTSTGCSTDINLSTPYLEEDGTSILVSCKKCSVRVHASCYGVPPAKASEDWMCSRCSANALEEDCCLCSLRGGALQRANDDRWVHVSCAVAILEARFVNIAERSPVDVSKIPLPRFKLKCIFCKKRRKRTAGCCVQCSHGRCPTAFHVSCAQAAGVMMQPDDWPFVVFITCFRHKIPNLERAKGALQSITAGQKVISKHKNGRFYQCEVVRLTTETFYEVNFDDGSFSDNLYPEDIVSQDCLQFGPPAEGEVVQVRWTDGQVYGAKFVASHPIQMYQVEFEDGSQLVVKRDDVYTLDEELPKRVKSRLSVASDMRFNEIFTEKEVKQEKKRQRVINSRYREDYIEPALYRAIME
# GLS inhibitor = inhibitors of human glutaminase (GLS); GLS enzymatic activity, qHTS titration; Potency, µM (titrated, usually from 45.5 µM), for inactives: top-dose activity change, negative = inhibition, hits mostly inhibitors; 410,000 tested, 0.21% active; AID 624170; also: % is scaled to controls: 0 for no effect and ±100 for the full control effect
#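 hKGA; 45 mM KH2PO4 pH 8.2 + 0.02% Tween-20; cpd via pin tool; 1 mM Gln soln; GluOx/HRP/Amplex Red; RT 30 min; fluor. t0 & final.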
# HP1b chromo inh = inhibitors of HP1-beta chromodomain binding to methylated histone tails. P83916. AlphaScreen HP1-beta / biotin-H3K9me3 peptide binding. Potency, µM (doses to about 114 µM), without a hit: at the top dose activity change, negative = inhibition, hits mostly inhibitors. 390,000 tested, 0.56% active. AID 540317; also: nearly all actives have a fitted effect of over 70% in size
#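 AlphaScreen: HP1-beta (50 nM) preformed 30 min with biotin-H3(1-18)K9me3 peptide (50 nM) in PBS pH 7.4, 0.01% Tween-20. Compound added for 30 min at RT, then streptavidin donor/nickel chelate acceptor beads (10 ug/mL) for 30 min.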
# L3MBTL1 block = L3MBTL1 (human) inhibition; Q9Y468; AlphaScreen L3MBTL1–H3K9me1 peptide binding; Potency, µM (highest dose often 57.1 µM), without a hit: at the top dose activity, negative = inhibition, most hits filed as inhibitors; 230,000 tested, 0.66% active; AID 485360; also: % is scaled to controls: 0 for no effect and ±100 for the full control effect; nearly all actives have a fitted effect of over 60% in size
#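 First, the protein-peptide complex forms for 30 min at room temperature (L3MBTL1 50 nM, biotinylated H3K9me1 peptide 75 nM). Next, compounds are pin-transferred and incubated 30 min. Finally, AlphaScreen beads are added and read after 30 min.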
# * hit, by the source's call; ? = inconclusive; · = no result given; ! = not confirmed by another sample; [ ] = another dose, or the depositor's remark. Most compounds without a hit are left out; they make up all but 10% or so of the library. Calls follow the shape of the dose curve; as a rule, active = well fitted curve in the direction sought with a large enough effect; inconclusive = small, poorly fitted or top-dose-only effect, or another doubt; inactive = no such curve, though single readings can be large; an effect the other way counts as inactive or inconclusive. Potency is read from the fitted curve at half-maximal effect.
SMILES,BAZ2B inh,G9a inh,JMJD2A Tudor,GLS inhibitor,HP1b chromo inh,L3MBTL1 block
CC1=C(C(=O)OCc2ccccc2)C(c2ccccc2-c2ccccc2)NC(=O)N1CCCCCC(=O)O (stereo unspecified),50µM*,50µM*,?,-16%,5%,-7%
CC(C)C(=O)Nc1nc2c(ncn2[C@H]2CC(O)[C@@H](CO)O2)c(=O)[nH]1 (stereo partly specified),·,·,8%[57.1 µM],·,9%[57 µM],·
COc1cc(OC)cc(-n2c(=O)c3ccccc3n(Cc3ccccc3C#N)c2=O)c1,?,-28%[59 µM],-6%,12%,21%,·
CCCCC(=O)N1CCc2cc(OC)c(OC)cc2C1COc1ccc(C(=O)OCC)cc1 (stereo unspecified),-16%,-5%[59 µM],-22%,0%,22%,·
Cc1c(C)c2ccc(OCC(=O)NC(Cc3ccc(Cl)cc3)C(=O)O)cc2oc1=O (stereo unspecified),-3%,14%[12.7 µM],-12%,19%,14%,·
S=c1[nH]ncn1/N=C/c1cccs1,-37%,7.9µM*,4.5µM*,7%,32%,·
COc1cc(OC)c(NC(=O)Nc2cccc(OCc3cc(=O)n4ccccc4n3)c2)cc1Cl,-37%,?,-35%,-16%,14%[57 µM],·
CN1CCN(CC(=O)Nc2nc(-c3c[nH]c4ccccc34)cs2)CC1,?,?,-34%,-6%,12%,-7%
Cc1ccc(OCC(=O)Nc2ccc([N+](=O)[O-])cc2)cc1,-3%,-3%,-8%,2%,33%,-2%
Cc1ccc(N2C(=O)CC(Sc3nccc(C)n3)C2=O)cc1 (stereo unspecified),-11%,?,-8%,-5%,83%,-13%
CCOc1ccc(S(=O)(=O)N2CCN(c3cccc(C(F)(F)F)c3)CC2)cc1OCC,2%,-1%[59 µM],-13%,0%,27%,·
COc1ccc(Cn2nnnc2C(c2ccccn2)N2CCN(c3ccc(O)cc3)CC2)cc1 (stereo unspecified),·,·,32µM*,·,?,·
O=C(Nc1ccc([N+](=O)[O-])cc1)Nc1nc(-c2ccc(Cl)s2)cs1,21%,16µM*,-30%,1%,1%,21%
COc1ccc(CCNC(=O)CCc2cn(Cc3ccc(F)cc3)c3ccccc23)cc1OC,?,-42%[59 µM],-27%,-7%,6%,·
CC(C)(C)c1ccc(O)c(N=Cc2cc(Br)ccc2O)c1,-20%,1.8µM*,4µM*,?,?,-17%
Cc1cccc(OCC(=O)Nc2cc(S(=O)(=O)N3CCCCC3)ccc2N2CCN(C)CC2)c1,·,-19%,-27%,-5%,4%[57 µM],-28%
N#C/C(=N\Nc1ccc(Cl)c(Cl)c1)C(=O)C1CC1,45µM*,·,50µM*,24%,?,·
S=C1NCCc2ccccc2C1c1ccccc1 (stereo unspecified),45µM*,?,-32%,8%,?,-12%
COc1ccc(N2CCN(CC(O)COc3c(OC)cccc3OC)CC2)cc1 (stereo unspecified),79µM*,35µM*,56µM*!,67%,6%,·
S=C(c1ccc(-c2cc(Cl)ccc2Cl)o1)N1CCOCC1,35µM*,8.9µM*,?,4%,18µM*,-24%
O=C(O)c1cccnc1SCc1ccc([N+](=O)[O-])cc1,-6%,-2%,2%,1%,63%,·
CCOC(=O)CSC1=Nc2ccccc2C2=NC(CC(=O)NCc3ccc(OC)cc3)C(=O)N12 (stereo unspecified),-7%,-50%[59 µM],-17%,2.2µM*,20%,-13%
COC(=O)c1ccc(OCC2c3cc(OC)c(OC)cc3CCN2C(=O)Cc2ccc(OC)c(OC)c2)cc1 (stereo unspecified),11%,31%[59 µM],?,1%,5%,·
Cc1cc(C)cc(N(CC(=O)N2CCN(Cc3ccccc3)CC2)S(=O)(=O)c2c(C)noc2C)c1,1%,50µM*,-1%[57.1 µM],0%,11%[57 µM],-3%
CCn1c(O)c(C2=c3ccccc3=NC2=O)c2cc(Br)ccc21,-35%,?,-19%,-5%,7%,-14%
SMILES,BAZ2B inh,G9a inh,JMJD2A Tudor,GLS inhibitor,HP1b chromo inh,L3MBTL1 block
COc1ccc2cc(-c3nc(Cl)c4c5c(sc4n3)CCCC5)c(=O)oc2c1,11%,1%[59 µM],-5%,-7%,13%,·
O=C(Nc1nnc2n1CCS2)c1ccco1,13µM*,1.8µM*,1.6µM*,0%,20%[57 µM],·
Fc1cccc(Cl)c1Cn1c(-c2cccs2)nc2ccccc21,6%,5%[59 µM],-4%,-13%,47%,·
COc1ccc(CNc2nc3ccccc3n2C)c(OC)c1,-10%,11%,-11%,-18%,22%,-4%
CCOC(=S)SCC(=O)N1CCc2cc(OC)c(OC)cc2C1C1C(=O)CC(C)(C)CC1=O (stereo unspecified),12%,45µM*,-33%,-11%,10%,12%
CCc1sc(C(=O)Nc2ncccc2O)cc1C,50µM*,35µM*,-22%,28%,25%,·
FC(F)Oc1ccc(/C=N/N2CCCCC2)c(OC(F)F)c1,?,56µM*,·,·,·,-18%
O=C(Nc1ccc2c(c1)OCO2)C1CC(=O)N(CCc2ccccc2)C1 (stereo unspecified),?,16%[59 µM],-35%,1%,-5%,·
CN(C)N=C1c2cc(S(=O)(=O)N3CCOCC3)ccc2-c2ccc(S(=O)(=O)N3CCOCC3)cc21,-34%,20µM*,?,-9%,-22%,-7%
COc1cccc(C(=O)NCCS(=O)(=O)N2CCCCC2)c1,12%,11µM*,-3%,-7%,22%,-4%
CCOC(=O)c1c(C)oc2c1c1c(c3ccccc32)OCN(CCCC(=O)O)C1,?,8.9µM*,?,29%,-4%,-11%
Cc1ccccc1-c1nnc(CN2CCN(c3ccccn3)CC2)o1,-15%,-60%[59 µM],-9%,-19%,20%,·
COc1ccc(N2CCN(C(c3ccccc3)c3nnnn3Cc3ccccc3)CC2)cc1 (stereo unspecified),·,·,?,·,-7%,·
Cc1cc(NS(=O)(=O)c2ccc(NC(=O)/C=C/c3ccco3)cc2)nc(C)n1,-17%,50µM*,-16%,25%,-5%,-17%
COc1ccc(OC)c(-c2cc(C(=O)N/N=C(\C)c3cccnc3)c3ccccc3n2)c1,-12%,·,-21%,8%,30%,·

# Screens (PubChem)
